Not all results are given here.
aSyn 5UTR act = Activators via SNCA 5'UTR binding, MLPCN | AID 1814, 2009 | alpha-synuclein 5'UTR reporter, activators screen | 7.1% of 300,000 active | activity score, % (tested at 7.5 µM), hits read low; in the data active means activity score below about -60%
The depositor's hits bear a star.

SMILES	aSyn 5UTR act
COc1cc(NC(=O)c2ccc3snnc3c2)cc(OC)c1	-64.6*
COC(=O)/C(=C\c1ccc(O)cc1)c1nc2ccccc2[nH]1	-185.8*
N#CCC(=O)N/N=C\c1ccccc1OC/C=C/c1ccccc1	-165.6*
O=C(/C=C(/c1ccc(Cl)cc1)n1cncn1)c1ccccc1	-62.3*
Cc1ccc(-n2ncc3c(SCC(=O)NNC(=O)c4ccco4)ncnc32)cc1	-105.6*
CCOC(=O)c1ccc(NC(=O)COc2ccc(CNC3CCCCC3)cc2OC)cc1	-63.1*
Cc1ccc(NC(=O)CN2C(=O)N/C(=C/c3ccc(N4CCOCC4)cc3)C2=O)cc1	-118.0*
CCc1ccc(OCC(=O)Nc2ccc(-c3nc4ccccc4o3)c(O)c2)cc1	-97.0*
COc1ccc(CC(=O)Nc2ccc(-c3cn4ccccc4n3)cc2)cc1	-123.8*
CCCCC(=O)Nc1ccc(NC(=S)NC(=O)c2cccs2)cc1OC	-106.9*
CCOc1ccc(C(=O)N/N=C/c2ccccc2[N+](=O)[O-])cc1	-125.9*
CC(=O)c1ccc(NC(=O)CN2CCCC2)cc1	-63.5*
O=C(NCc1ccco1)c1cc2cc3ccc(Cl)cc3nc2o1	-61.9*
Fc1ccc(/C=N/Nc2nccnc2Cl)cc1	-120.5*
C/C(=N/OC(=O)C1CC1)c1cc(-c2ccc(Cl)cc2)no1	-133.0*
O=C(c1cc(-c2ccc(Cl)cc2)on1)N1CCCCCC1	-147.7*
Cc1cc(Cl)ccc1OCC(=O)Nc1cccnc1	-107.6*
Brc1ccc(-c2nc3ccccc3s2)s1	-114.5*
C(=N\Nc1nc2ccccc2[nH]1)/c1cccc2nccnc12	67.3
O=C(Oc1ccc(-c2cnc3ccccc3n2)cc1)c1cc([N+](=O)[O-])ccc1Cl	-176.0*
O=C(NCCc1c[nH]c2ccccc12)c1cccnc1	-66.8*
COc1ccc(/C=C(\C#N)C(=O)OCC(=O)Nc2ccc(-c3nc4ccc(C)cc4s3)cc2)cc1	-69.6*
Cc1ccsc1C1Nc2ccccc2-c2nc3ccccc3n21 (stereo not drawn)	-169.1*
CCOc1ccc(CCNC(=O)c2nnn(CC(=O)Nc3ccc(C)cc3)c2N)cc1OCC	-71.2*
CCC(=O)Nc1ccc(/C=C(\C(C)=O)C(=O)c2ccccc2)cc1	-77.5*
SMILES	aSyn 5UTR act
CCC(=O)n1nc(-c2ccc(Cl)cc2)nc1NCc1ccccc1	-93.3*
COc1ccc(N2C(=O)C(=O)/C(=C(/O)c3ccc(C)cc3)C2c2cccnc2)cc1 (stereo not drawn)	-61.9*
O=C(CCCN1C(=O)/C(=C/c2ccc3c(c2)OCO3)SC1=S)Nc1cccc(C(=O)O)c1	72.9
O=C(COc1ccccc1)Nc1cccc(-c2nnc(-c3ccccc3)o2)c1	-64.3*
COCCSc1nnc(NC(=O)C(C)(C)C)s1	-89.8*
O=C(Nc1ccc(-n2ccc(C(F)(F)F)n2)cc1)c1cccs1	-175.6*
COc1ccc(/C=N/NC(=O)c2[nH]c3ccc(Br)cc3c2-c2ccccc2)cc1	79.8
Cc1cc(O)c(C(=O)/C=C/c2ccccc2)c(=O)o1	-103.2*
Cc1nnc(NC(=O)c2csc3c2CCC(C)C3)s1 (stereo not drawn)	-99.8*
CSc1nc(Oc2ccc3ccccc3c2)c2sccc2n1	82.3
O/N=C/c1cc(Br)ccc1OCc1ccc(F)cc1	-78.6*
C(/CCc1ccccc1)=N\Nc1nc2ccccc2[nH]1	-67.2*
COc1ccc(Sc2cnn(-c3ccccc3)c(=O)c2Cl)cc1	-73.4*
O=C(CSc1cn(Cc2ccccc2)c2ccccc12)Nc1nccs1	-167.8*
COc1ccc(OC)c(C(=O)CC2OC(=O)c3ccccc32)c1 (stereo not drawn)	-70.3*
CN(C)S(=O)(=O)c1cccc(NC(=O)/C=C/c2ccccc2[N+](=O)[O-])c1	-65.4*
O=C(Nc1nnc(S(=O)(=O)N2CCCCCC2)s1)c1ccccc1	-64.9*
COc1cc(/C=N/NS(=O)(=O)c2ccc3ccccc3c2)ccc1OCc1ccc(C(=O)O)cc1	84.3
CC(C)(C)c1ccc(-c2nnc(N)s2)cc1	-65.0*
CS/C(N)=N/C(=S)Nc1cccc(Cl)c1	-142.8*
C/C(=N\NC(=O)CCCNc1ccc(C)cc1)c1ccccn1	78.3
Cc1ccc2nc(-c3ccc(NS(=O)(=O)c4ccc(F)c(F)c4)cc3)sc2c1	-123.8*
COc1ccc(C(=O)N2CCc3ccccc32)cc1	-88.8*
Cc1ccccc1NC(=O)c1cnn(-c2ccccc2)c1C	-164.3*
CC(=O)c1c(C)[nH]c(C2=NNC(=NC(C)(C)C)SC2)c1C	-96.9*
SMILES	aSyn 5UTR act
Cc1cccc(NC(=O)c2cnn(-c3ccccc3)c2C)c1C	-128.8*
Clc1ccc(-n2nnc(-c3cccnc3Cl)n2)cc1Cl	-108.5*
Clc1ccc2nc3c4ccccc4cnn3c2c1	-160.3*
CCOC(=O)N1CCN(C(=O)CSCC(=O)Nc2nc(-c3ccc(C)cc3)cs2)CC1	-85.2*
CCCCC(=O)NC(c1cccs1)c1cc(Cl)c2cccnc2c1O (stereo not drawn)	80.3
Cc1cccnc1NC(=S)NC(=O)/C=C/c1ccco1	-88.7*
O=C(NC(=S)Nc1ccc(CN2CCCCC2)cc1)c1cccc(OCc2ccccc2)c1	-64.6*
CC(C)(C)C(=O)NC(=S)Nc1ccccc1F	-72.4*
Cc1ccc2oc(=O)c(/C=C(\O)c3ccccc3)nc2c1	-79.2*
CCOc1ccccc1NC(=O)c1nc(S(=O)(=O)Cc2cccc(C)c2)ncc1Cl	88.0
CCOc1ccc2nc(N3CCCC(C(=O)NC4CCCC4)C3)sc2c1 (stereo not drawn)	-70.3*
CC(=O)c1sc(NC(=O)c2ccc(C(C)(C)C)cc2)nc1C	-107.2*
COc1ccccc1NC(=O)/C=C\c1ccco1	-83.8*
COc1cccc(C(=O)O/N=C(\N)c2ccc([N+](=O)[O-])cc2)c1	-163.9*
O=C(NCCc1ccccc1)c1ccccc1C(=O)NCCc1ccccc1	-113.1*
O=C(Nc1ncc([N+](=O)[O-])s1)c1ccc2c(c1)OCO2	102.6
CC1=C([N+](=O)[O-])C(c2ccccc2)C2=C(N1)c1ccccc1C2=O (stereo not drawn)	113.3
COc1cccc(NC(=O)/C=C/c2ccccc2[N+](=O)[O-])c1	-202.4*
Cn1c(-c2ccc3c(c2)OCO3)cnc1NCc1ccccc1	-103.6*
COc1ccc(C(=O)N/N=C(\c2ccccc2)c2ccccn2)cc1	107.0
Cc1ccc(N=Nc2ccc(O)c3ncccc23)cc1	86.2
O=C(Cc1nc2ccccc2[nH]1)c1ccc(Br)cc1	-190.3*
Cc1nc(N)sc1-c1csc(Nc2ncccn2)n1	-136.5*
O=C(Nc1nc(-c2cc3ccccc3o2)cs1)c1ccc(S(=O)(=O)N2CCCC2)cc1	-67.6*
Nn1c(SCc2cccc(F)c2)nnc1-c1cccnc1	-70.8*
SMILES	aSyn 5UTR act
CC(Cc1ccccc1)NC(=O)c1cc2ccccc2o1 (stereo not drawn)	-162.1*
O=C(Nc1ccccc1)Nc1nc(-c2ccccc2)cs1	-87.5*
O=C(/C=C\Nc1ccc(Cl)cn1)c1ccc(Br)cc1	-165.2*
CCCC(=O)N1CCN(c2nc3ccc(Br)cc3s2)CC1	-141.5*
Cc1csc(NC(=O)CSc2nnc(-c3ccoc3C)o2)n1	-111.2*
CCCCCN=C(N)N/N=C/c1c[nH]c2ccc(OC)cc12	108.3
CCN(CC)CCn1c(=O)n(-c2ccc(Cl)cc2)c(=O)c2c3c(sc21)CN(C)CC3	-66.5*
O=C(Nc1cccc(-c2cn3ccccc3n2)c1)c1cnccn1	-87.3*
CCOc1ccc(NC(=S)NNC(=O)c2cc(Br)ccc2Cl)cc1	-108.6*
COc1ccccc1-c1nn2c(=O)cc(C)nc2s1	-71.6*
CC(C(=O)N(C)C1CCS(=O)(=O)C1)N1C(=O)/C(=C/c2cccs2)SC1=S (stereo not drawn)	-83.3*

High-throughput results deposited in PubChem BioAssay by Broad Institute.
